Measured values published in PubChem BioAssay.
The source made the active and inactive calls.

Legend:
Albumin (Bos taurus) = Albumin (Bos taurus) (UniProt P02769); assay: bovine serum albumin binders on microarray, profiling panel, artefact control for SMM control protein annotation, biochemical, small-molecule microarray, Alexa647 label, 635/667 nm fluorescence (AID 1118); settings: BSA-A647 binding, fluorescence 635 nm, higher = more signal;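 note: score merges 667 nm emission intensity and signal-to-noise per printed compound spot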
[1] = small-molecule microarray binders of probe aXIP, primary screen, biochemical, NeuroSMM set, 635/667 nm fluorescence (AID 1119); settings: higher = more signal, called active from +8 up or from −8 down;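 note: probe is the protein aXip251-270 applied at 1 µg/mL to compound-printed slides; binding of probe to printed compounds measured as 667 nm fluorescence plus signal to noise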
[2] = small-molecule binders of probe aNOTCH3, primary screen, biochemical, small-molecule microarray, 635/667 nm fluorescence (AID 1120); settings: higher = more signal;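 note: probe is a biotin-tagged antibody raised against NOTCH3 rather than NOTCH3 protein; score merges spot fluorescence near 667 nm with spot signal to noise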
[3] = small-molecule binders of probe aNOTCH2, primary screen, biochemical, small-molecule microarray, 635/667 nm fluorescence (AID 1121); settings: higher = more signal;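 note: score merges feature fluorescence read at 667 nm with its signal to noise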
[4] = molecular target: Carbonic anhydrase 2 (Homo sapiens) (UniProt P00918); assay: CAII small-molecule binders, profiling panel, biochemical, small-molecule microarray, Alexa647-labelled CAII (AID 1122); settings: CAII-A647 binding fluorescence, higher = more signal
[5] = COS7 lysate on small-molecule microarray, probe aHis, 635 nm (AID 1123); settings: COS7 cell lysate, fluorescence, higher = more signal;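 note: z-score combines 667nm fluorescence intensity with signal-to-noise per printed compound spot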
[6] = compound binding in COS7 lysate, probe aLAP1, primary screen, cell lysate, small-molecule microarray (AID 1124); settings: probe aLAP1, fluorescence, higher = more signal;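 note: lysate comes from COS7 cells expressing LAP1 and is applied at 0.3 µg/mL; score merges spot fluorescence near 667 nm with signal-to-noise over triplicate slides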
Sam68 (KHDRBS1) = assay: Sam68 small-molecule binders, primary screen, biochemical, small-molecule microarray, 635 nm fluorescence (AID 1125); settings: small-molecule microarray binding, higher = more signal;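 note: score merges 667 nm channel intensity with signal to noise over triplicate slides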
[7] = tested on: Chordin-like protein 2 (CHRDL2); assay: CHRDL2 small-molecule binders, primary screen, biochemical, small-molecule microarray, 635 nm fluorescence (AID 1126); settings: small-molecule microarray binding, fluorescence 635 nm; higher = more signal;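 note: printed compound slides probed with Chrdl2 protein at 4 µg/mL for 1 h at 4 C; score merges 667 nm emission intensity with signal to noise over three replicate slides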
[8] = molecular target: Concanavalin-A (Canavalia ensiformis) (UniProt P02866); assay: ConA small-molecule binders, primary screen, artefact control for SMM control protein annotation, biochemical, small-molecule microarray, Alexa647 label, 635 nm (AID 1127); settings: ConA-A647 binding fluorescence, higher = more signal;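 note: z combines 667 nm emission intensity with signal-to-noise across three replicate slides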
[9] = anti-His antibody binders, primary screen, artefact control for SMM control protein annotation, biochemical, small-molecule microarray, 635 nm fluorescence (AID 1128); settings: anti-His Alexa647 antibody binding, higher = more signal;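 note: score merges feature fluorescence with signal-to-noise for each printed compound spot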
[10] = tested on: Human papillomavirus type 1a E7 protein (residues 1-88); assay: HPV1a E7 small-molecule binders, primary screen, biochemical, small-molecule microarray, residues 1-88, 635 nm (AID 1129); settings: small-molecule microarray binding, fluorescence 635 nm; higher = more signal
[11] = molecular target: Focal adhesion kinase 1 (Homo sapiens) (UniProt Q05397); assay: small-molecule microarray binders of FAK, primary screen, biochemical, 635/667 nm fluorescence, BSA, DTT (AID 1130); settings: PTK2 binding, 635 nm fluorescence, higher = more signal;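 note: composite of spot emission at 667 nm and signal to noise over triplicate slides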
[12] = tested on: Fibrinogen (Alexa647-labelled); assay: fibrinogen binders on compound microarrays, profiling panel, artefact control for SMM control-protein annotation, biochemical, small-molecule microarray, 635/667 nm fluorescence (AID 1131); settings: fibrinogen-A647 binding fluorescence, higher = more signal;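 note: z-score merges 667 nm fluorescence with per-spot signal-to-noise over triplicate slides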
[13] = molecular target: Follistatin (Homo sapiens) (UniProt P19883); assay: follistatin binders on small-molecule microarrays, primary screen, biochemical, small-molecule microarray, 635/667 nm fluorescence (AID 1132); settings: FST binding, 635 nm fluorescence, higher = more signal
[14] = molecular target: Fibroblast growth factor 2 (Homo sapiens) (UniProt P09038); assay: FGF2 binders on small-molecule microarrays, primary screen, biochemical, small-molecule microarray, 635/667 nm fluorescence (AID 1133); settings: small-molecule microarray binding, FGF2, fluorescence 635/667; higher = more signal
[15] = mitochondrial membrane potential change in A549 cells, profiling panel, cell-based, JC-1 fluorescence, basal, 24 h, 100 nL (AID 1138); settings: higher = more signal;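 note: A549 lung adenocarcinoma cells under basal conditions with no added stimulus; test concentration not given here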
Lefty1 = Lefty1 binders on small-molecule microarrays, primary screen, biochemical, small-molecule microarray, 635/667 nm fluorescence (AID 1139); settings: small-molecule microarray binding, fluorescence 635/667; higher = more signal
[16] = tested on: wheat germ agglutinin (Triticum aestivum), Alexa647-labelled; assay: wheat germ agglutinin binders on compound microarrays, profiling panel, artefact control for SMM control-protein annotation, biochemical, small-molecule microarray, 635/667 nm fluorescence (AID 1140); settings: WGA-A647 binding, 635 nm fluorescence, higher = more signal;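 note: score merges 667 nm feature emission with signal to noise over triplicate slides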
[17] = molecular target: Luciferin 4-monooxygenase (Photinus pyralis) (UniProt P08659); assay: firefly luciferase enzyme inhibitors, primary screen, biochemical, luminescence, purified enzyme, 2006 set (AID 1141); settings: SteadyGlo luminescence, 30 min, higher = more signal, called active from +8 up or from −8 down;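 note: cell-free assay with purified firefly luciferase at 100 ng per well in PBS; test concentration not given here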
Luciferin 4-monooxygenase (Photinus pyralis), sequence (P08659 whole entry, looked up): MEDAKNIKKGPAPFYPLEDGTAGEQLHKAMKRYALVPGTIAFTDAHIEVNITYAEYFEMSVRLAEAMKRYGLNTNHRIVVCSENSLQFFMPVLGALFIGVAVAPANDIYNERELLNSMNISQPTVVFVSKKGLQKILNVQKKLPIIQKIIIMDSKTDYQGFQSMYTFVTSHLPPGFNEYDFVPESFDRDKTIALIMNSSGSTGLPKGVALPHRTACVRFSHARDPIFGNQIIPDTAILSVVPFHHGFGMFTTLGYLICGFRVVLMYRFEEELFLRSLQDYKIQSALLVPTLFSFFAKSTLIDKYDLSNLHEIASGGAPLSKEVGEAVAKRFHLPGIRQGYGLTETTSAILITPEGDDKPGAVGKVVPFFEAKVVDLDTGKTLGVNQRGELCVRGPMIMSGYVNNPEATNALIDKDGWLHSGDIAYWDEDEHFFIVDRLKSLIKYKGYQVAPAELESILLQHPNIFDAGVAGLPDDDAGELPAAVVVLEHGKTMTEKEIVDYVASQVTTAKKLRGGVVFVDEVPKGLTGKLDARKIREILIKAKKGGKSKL

Albumin (Bos taurus), sequence (P02769 whole entry, looked up): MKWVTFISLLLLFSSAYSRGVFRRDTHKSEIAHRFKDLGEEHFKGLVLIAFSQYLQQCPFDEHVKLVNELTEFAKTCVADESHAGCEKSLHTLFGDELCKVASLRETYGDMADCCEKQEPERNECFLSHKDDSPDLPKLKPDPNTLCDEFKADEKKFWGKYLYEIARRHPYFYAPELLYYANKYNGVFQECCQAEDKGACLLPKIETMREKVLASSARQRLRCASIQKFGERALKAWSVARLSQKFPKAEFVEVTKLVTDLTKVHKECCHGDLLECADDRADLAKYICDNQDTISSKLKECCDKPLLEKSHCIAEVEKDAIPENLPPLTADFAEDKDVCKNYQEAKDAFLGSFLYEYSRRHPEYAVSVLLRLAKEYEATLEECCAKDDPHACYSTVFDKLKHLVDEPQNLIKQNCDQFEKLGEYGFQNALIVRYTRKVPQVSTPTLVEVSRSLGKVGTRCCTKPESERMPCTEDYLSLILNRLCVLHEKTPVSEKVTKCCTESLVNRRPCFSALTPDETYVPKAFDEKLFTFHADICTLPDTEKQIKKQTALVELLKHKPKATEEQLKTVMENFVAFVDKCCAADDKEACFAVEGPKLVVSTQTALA
Concanavalin-A (Canavalia ensiformis), sequence (P02866 whole entry, looked up): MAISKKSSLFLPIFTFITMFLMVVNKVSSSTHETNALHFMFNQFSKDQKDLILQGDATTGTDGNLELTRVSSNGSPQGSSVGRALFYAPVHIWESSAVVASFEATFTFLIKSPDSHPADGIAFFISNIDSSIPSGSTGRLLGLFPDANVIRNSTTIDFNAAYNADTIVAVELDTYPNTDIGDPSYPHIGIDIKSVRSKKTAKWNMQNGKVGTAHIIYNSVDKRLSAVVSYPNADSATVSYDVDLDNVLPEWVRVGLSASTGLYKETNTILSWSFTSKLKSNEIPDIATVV
Focal adhesion kinase 1 (Homo sapiens), sequence (Q05397 whole entry, looked up): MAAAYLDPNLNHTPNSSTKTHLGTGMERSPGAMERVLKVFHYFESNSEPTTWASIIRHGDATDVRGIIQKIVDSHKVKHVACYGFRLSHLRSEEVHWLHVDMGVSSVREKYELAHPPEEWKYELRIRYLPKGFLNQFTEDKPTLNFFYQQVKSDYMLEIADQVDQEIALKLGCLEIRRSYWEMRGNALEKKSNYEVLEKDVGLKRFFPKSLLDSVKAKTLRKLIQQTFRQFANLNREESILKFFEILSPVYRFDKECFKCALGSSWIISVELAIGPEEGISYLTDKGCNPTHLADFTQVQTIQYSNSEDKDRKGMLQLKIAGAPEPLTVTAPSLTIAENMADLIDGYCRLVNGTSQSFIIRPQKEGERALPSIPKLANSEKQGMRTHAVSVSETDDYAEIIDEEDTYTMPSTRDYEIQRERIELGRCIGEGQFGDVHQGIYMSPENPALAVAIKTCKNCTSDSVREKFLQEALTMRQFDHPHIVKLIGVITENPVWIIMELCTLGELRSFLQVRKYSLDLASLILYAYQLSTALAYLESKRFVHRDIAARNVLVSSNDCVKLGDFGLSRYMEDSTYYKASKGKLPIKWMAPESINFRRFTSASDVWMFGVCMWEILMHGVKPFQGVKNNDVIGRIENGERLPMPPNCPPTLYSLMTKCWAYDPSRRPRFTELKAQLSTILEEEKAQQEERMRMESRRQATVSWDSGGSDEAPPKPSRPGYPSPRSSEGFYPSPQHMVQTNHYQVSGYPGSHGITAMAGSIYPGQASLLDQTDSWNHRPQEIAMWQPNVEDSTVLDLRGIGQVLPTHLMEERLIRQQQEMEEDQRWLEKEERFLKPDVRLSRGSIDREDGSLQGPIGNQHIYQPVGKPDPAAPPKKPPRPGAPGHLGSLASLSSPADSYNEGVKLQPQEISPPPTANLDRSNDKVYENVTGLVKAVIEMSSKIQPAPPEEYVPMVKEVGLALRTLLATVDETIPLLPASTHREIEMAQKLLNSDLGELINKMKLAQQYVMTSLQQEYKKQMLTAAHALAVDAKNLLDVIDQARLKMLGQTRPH
Fibroblast growth factor 2 (Homo sapiens), sequence (P09038 whole entry, looked up): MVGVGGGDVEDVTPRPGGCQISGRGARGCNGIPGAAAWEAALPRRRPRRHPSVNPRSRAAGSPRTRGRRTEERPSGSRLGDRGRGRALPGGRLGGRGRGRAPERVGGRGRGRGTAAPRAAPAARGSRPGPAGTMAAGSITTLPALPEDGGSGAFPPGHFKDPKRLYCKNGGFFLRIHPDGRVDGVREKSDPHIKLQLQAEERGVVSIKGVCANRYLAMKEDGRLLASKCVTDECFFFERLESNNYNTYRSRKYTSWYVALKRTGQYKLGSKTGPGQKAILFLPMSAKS
Follistatin (Homo sapiens), sequence (P19883 whole entry, looked up): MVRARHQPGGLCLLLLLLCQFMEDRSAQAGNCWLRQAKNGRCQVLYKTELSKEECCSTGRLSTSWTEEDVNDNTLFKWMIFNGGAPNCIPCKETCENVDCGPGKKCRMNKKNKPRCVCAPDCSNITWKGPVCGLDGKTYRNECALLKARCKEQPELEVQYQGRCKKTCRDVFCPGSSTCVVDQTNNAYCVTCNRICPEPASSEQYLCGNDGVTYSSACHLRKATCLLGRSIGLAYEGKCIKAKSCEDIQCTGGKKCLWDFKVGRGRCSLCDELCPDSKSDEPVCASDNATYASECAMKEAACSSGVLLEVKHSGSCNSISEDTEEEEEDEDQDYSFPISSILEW

Compound | composite z-score (Albumin (Bos taurus)) | composite Z-score [1] | composite z-score [2] | composite z-score [3] | composite z-score [4] | composite z-score [5] | composite z-score [6] | composite z-score (Sam68 (KHDRBS1)) | composite z-score [7] | composite z-score [8] | composite z-score [9] | composite z-score [10] | composite z-score [11] | composite z-score [12] | composite z-score [13] | composite z-score [14] | z-score [15] | composite z-score (Lefty1) | composite z-score [16] | z-score [17]
C#CCOc1ccc(C[C@H]2C(=O)O[C@H](Cc3ccccc3)[C@H](/C=C/C3CC3)N2CC#C)cc1 | -0.0855 | 0.319 (inactive) | -0.165 | -0.172 | 0.643 | -0.104 | 0.0683 | -0.0391 | 0.445 | -0.224 | -0.146 | 0.128 | 0.386 | 0.273 | -0.322 | -0.349 | 4.32 | -0.433 | -0.311 | -0.968 (inactive)
CCN(CC)c1ccc(N2CC=CC34O[C@@H]5C=CCOC(=O)[C@@H]5[C@H]3C(=O)N(C(CO)C(C)C)[C@@H]4C2=O)cc1 (stereo not given in full) | -0.819 | 0.316 (inactive) | -0.405 | -0.104 | -0.604 | -0.408 | 0.23 | -0.635 | -0.42 | -0.374 | -1.59 | -1.27 | -0.596 | -0.236 | -0.529 | -0.208 | 1.39 | -0.771 | -1.13 | -0.638 (inactive)
C=CCNC(=O)[C@H]1[C@@H]2C(=O)O[C@@H](c3ccccc3)[C@@H](c3ccccc3)N2[C@@H](c2ccc(OCCO)cc2)[C@]12C(=O)Nc1ccc(C#CCCO)cc12 | 0.321 | 0.512 (inactive) | 0.116 | -0.13 | 0.394 | 1.86 | 0.725 | 1.14 | 0.089 | 0.783 | -0.0886 | 1.11 | 0.418 | 0.61 | 1.3 | 0.327 | 0.187 | 0.909 | 1.06 | -0.969 (inactive)
O=C(NC1CC1)[C@@H]1c2ccccc2C(=O)N(Cc2ccccc2C(F)(F)F)[C@H]1c1ccc(CO)cc1 | 0.289 | 2.36 (inactive) | 0.0194 | -0.0173 | 0.676 | 2.26 | 0.234 | 1.35 | 0.102 | 1.08 | 0.911 | 1.1 | 0.829 | 0.428 | 0.928 | 0.86 | 2.04 | 0.159 | 0.527 | -0.945 (inactive)
O=C(NO)[C@]1(Cc2ccccc2)N=C(c2ccc(OCCCO)cc2)O[C@@H]1c1ccccc1 | 0.847 | -0.876 (inactive) | -0.183 | -0.0909 | 0.678 | -0.359 | 0.0192 | -0.32 | -0.671 | -1.06 | -0.0837 | 0.0707 | -1 | 0.141 | -0.248 | -0.0928 | 2.09 | -0.458 | 0.162 | -2.34 (inactive)
COc1ccc([Si](C)(C)[C@H]2[C@H](CC(=O)N(CCO)Cc3ccccc3)O[C@@]3(C(=O)N(Cc4ccc(N5CCOC5=O)cc4)c4ccccc43)[C@@H]2C)cc1 | -0.604 | 0.989 (inactive) | -0.0044 | -0.168 | 0.393 | 0.704 | 0.0474 | 0.641 | 0.457 | 1.06 | 0.845 | 0.0593 | 0.16 | 0.474 | 0.878 | 0.66 | 0.784 | 1.13 | 0.455 | -1.39 (inactive)
COc1ccc(CCNC(=O)[C@@]2(Sc3ccc(C)cc3)CC(=O)N(Cc3ccccc3)[C@@H]2c2ccc(CO)cc2I)cc1 | -0.605 | -0.224 (inactive) | -0.289 | -0.2 | 0.377 | 0.666 | 2.03 | 0.247 | -0.974 | 0.508 | 1.06 | 0.408 | 0.0363 | -0.718 | -0.168 | -0.662 | 2.51 | -0.89 | -0.0265 | -0.707 (inactive)
COc1ccc([Si](C)(C)[C@@H]2[C@@H](CCn3cc([C@H](O)c4ccccc4)nn3)O[C@]3(C(=O)N(C)c4c(Br)cc(C)cc43)[C@H]2C)cc1 | -0.0364 | 0.62 (inactive) | -0.129 | -0.118 | -0.273 | -0.525 | -0.129 | -0.849 | -0.254 | -0.679 | 0.18 | -0.773 | -0.501 | -0.59 | 1.19 | 1.44 | 0.517 | -0.166 | 0.397 | -2.15 (inactive)
CC1CC/C=C\[C@H]2OC34C=CCN(C(C)C)C(=O)[C@H]3N(C(CO)C(C)C)C(=O)[C@@H]4C2C(=O)O1 (stereo not given in full) | -0.314 | -0.481 (inactive) | -0.15 | -0.125 | 0.831 | 0.669 | -0.0978 | -1.57 | -1.36 | -2.39 | -1.64 | -2 | 1 | -1.9 | -0.459 | -0.294 | 1.01 | -1.02 | -2.12 | -1.3 (inactive)
CO[C@H]1O[C@H](CO)[C@@H](OC(=O)Nc2ccccc2)[C@H](OC(=O)Nc2ccccc2-c2ccccc2)[C@@H]1OC(=O)Nc1ccccc1-c1ccccc1 | 0.903 | -0.0038 (inactive) | 0.224 | -0.094 | 0.419 | 1.9 | 0.381 | 1.3 | -0.138 | 1.19 | 2.82 | 1.22 | 1.11 | 0.976 | 1.07 | 0.478 | 0.458 | 0.36 | 1.26 | -1.24 (inactive)
CCCCCN1CC=CC23O[C@@H]4/C=C\CCC(C)OC(=O)C4[C@H]2C(=O)N(CCCO)[C@@H]3C1=O (stereo not given in full) | -1.27 | 0.58 (inactive) | -0.357 | -0.161 | 0.97 | 0.1 | 1.62 | -0.237 | -1.15 | -0.521 | -1.7 | -0.719 | -0.249 | -1.63 | -1.3 | -0.965 | 0.684 | -1.2 | -1.08 | -0.637 (inactive)
O=C(NCC(F)(F)F)[C@@H]1c2ccccc2C(=O)N(C2Cc3ccccc3C2)[C@H]1c1ccc(CO)cc1 | 0.0975 | -1.34 (inactive) | -0.0362 | -0.0907 | 0.414 | -0.0023 | 0.386 | -0.945 | -1.3 | -1 | -1.02 | -0.801 | -0.26 | -1.58 | -0.871 | -0.485 | 2.62 | -1.25 | -2.05 | -1.04 (inactive)
C=CC[C@@]1(C(=O)NCc2ccccc2)N=C(c2ccc(OCCCO)cc2)O[C@@H]1c1ccccc1 | 0.864 | 0.118 (inactive) | 0.0762 | -0.061 | 0.493 | 2.56 | 0.268 | 0.966 | -0.353 | 0.454 | 1.11 | 1.16 | 0.997 | -0.017 | -0.646 | -1.1 | 0.215 | -0.865 | 0.539 | -1.05 (inactive)
O=C1c2ccccc2C(=O)c2cc([C@H]3Oc4ccccc4S(=O)(=O)N4CCC[C@@H]34)ccc21 | -0.791 | -0.228 (inactive) | -0.227 | -0.0933 | -0.157 | -0.319 | -0.235 | -1.02 | -0.504 | -2.59 | -1.02 | -0.551 | -0.953 | -0.91 | -1.07 | -0.533 | 1.18 | -0.534 | -1.26 | -1.04 (inactive)
COC(=O)c1c(CC[C@@H](CO)NC(=O)Nc2ccc(OC)cc2)oc(C(=O)Cc2ccccc2)c1C(=O)OC | 0.771 | 0.466 (inactive) | -0.004 | -0.0776 | 0.656 | 0.261 | 0.21 | 0.603 | 0.12 | 0.688 | -0.177 | 0.45 | -0.181 | 0.211 | 0.473 | 0.434 | 1.02 | 1.08 | 0.371 | -1.37 (inactive)
